Results as given in the supplement of paper PMC8975748.
Counter-ions that a name gives are not always drawn.

tested on: Saccharomyces cerevisiae BY4741 SeMeCo community; assay: z-score of subpopulation abundance vs DMSO median, subpopulation auxotrophic for M; higher = larger share of this subpopulation than in DMSO controls; conditions: 10 µM; 24 h; SM minimal medium; subpopulation (auxotrophy): M
Procedure: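 Fluorescent four-plasmid SeMeCo (self-establishing metabolically cooperating S. cerevisiae BY4741 community; plasmids pH-mRuby2, pL-mWasabi, pU-eCFP, pM-TagRFP657) was grown 24 h in minimal SM medium with each Selleck FDA-approved drug at 10 µM in 384-well plates. Cells were fixed and imaged by high-content confocal microscopy. For each auxotrophic subpopulation (and the prototroph), a z-score gives the deviation from the DMSO vehicle-control population median.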

Row | Structure (SMILES) | z-score of subpopulation abundance
1 | CC[C@@]1(O)C(=O)OCc2c1cc1n(c2=O)Cc2cc3cc(O)ccc3nc2-1 [Hydroxy Camptothecine] | 3.88
2 | CC[C@@H]1C(=O)OC[C@@H]1Cc1cncn1C [Pilocarpine HCl] | 0.65
3 | Nc1c(CC(=O)O)cccc1C(=O)c1ccccc1 [Amfenac Sodium Monohydrate] | 0.25
4 | OC(CCCN1CCCCC1)(c1ccccc1)c1ccccc1 [Diphenidol HCl] | 0.98
5 | CCCN[C@H]1CCc2nc(N)sc2C1 [Pramipexole 2HCl Monohydrate] | 0.15
6 | O=C(NCCO[N+](=O)[O-])c1cccnc1 [Nicorandil] | -0.48
7 | Cc1cc2c(s1)Nc1ccccc1N=C2N1CCN(C)CC1 [Olanzapine] | 0.84
8 | O=C1c2cccc3c2[C@H](CCC3)CN1[C@@H]1CN2CCC1CC2 [Palonosetron] | -0.21
9 | O=C(O)CCNC(=O)c1ccccc1 [Betamipron] | 0.51
10 | COCCOC(=O)C1=C(C)NC(C)=C(C(=O)OC/C=C/c2ccccc2)C1c1cccc([N+](=O)[O-])c1 (stereo not given) [Cilnidipine] | -1.14
11 | Oc1c(Cl)cc(Cl)cc1Sc1cc(Cl)cc(Cl)c1O [Bithionol] | -3.78
12 | O=[N+]([O-])c1ccc(O)c2ncccc12 [Nitroxoline] | 1.38
13 | CC(C)(C)C(=O)OCOC(=O)[C@@H]1N2C(=O)[C@@H](/N=C/N3CCCCCC3)[C@H]2SC1(C)C [Pivmecillinam hydrochloride] | -0.74
14 | CO[C@@H]1[C@H](OC(=O)/C=C/C=C/C=C/C=C/C(=O)O)CC[C@]2(CO2)[C@H]1[C@@]1(C)O[C@@H]1CC=C(C)C [Fumagillin] | -0.12
15 | Cn1c(=O)c2c(ncn2CC(O)CO)n(C)c1=O (stereo not given) [Dyphylline] | -1.07
16 | CN1CC(=O)N2[C@H](c3ccc4c(c3)OCO4)c3[nH]c4ccccc4c3C[C@@H]2C1=O [Tadalafil] | 0.2
17 | C[C@]12CCC3=C4CCC(=O)C=C4CC[C@H]3[C@@H]1CC[C@@]2(O)CC#N [Dienogest] | -0.36
18 | C[n+]1ccccc1C=NO [Pralidoxime Iodide] | 0.07
19 | CC(C)N1CCN(c2ccc(OCC3COC(Cn4cncn4)(c4ccc(Cl)cc4Cl)O3)cc2)CC1 (stereo not given) [Terconazole] | -1.43
20 | Cc1ccccc1OCC(O)CO (stereo not given) [Mephenesin] | 0

Row | Structure (SMILES) | z-score of subpopulation abundance
21 | O=C1C(N(CO)C(=O)NCO)N(CO)C(=O)N1CO (stereo not given) [Diazolidinyl urea] | -1.49
22 | CO/N=C(\C(=O)N[C@@H]1C(=O)N2C(C(=O)O)=CCS[C@H]12)c1csc(N)n1 [Ceftizoxime sodium] | 1.04
23 | O=C1CN2Cc3c(ccc(Cl)c3Cl)N=C2N1 [Anagrelide HCl] | -0.78
24 | O=c1cc(-c2ccc(O)c(O)c2)oc2cc(O)cc(O)c12 [Luteolin] | -0.18
25 | O=C1C(CC[S+]([O-])c2ccccc2)C(=O)N(c2ccccc2)N1c1ccccc1 (racemic) [(+/-)-Sulfinpyrazone] | -0.48
26 | COc1cc(O)c(C(=O)Nc2nc(C(=O)NCCN(C(C)C)C(C)C)cs2)cc1OC [Acotiamide hydrochloride] | -0.47
27 | O=C1NCC2(CCN(CCc3ccccc3)CC2)O1 [Fenspiride HCl] | 0.25
28 | N#CC(c1ccc(Cl)cc1)c1c(Cl)cc(-n2ncc(=O)[nH]c2=O)cc1Cl (stereo not given) [Diclazuril] | 0.92
29 | C(=C\c1ccccc1)/CN1CCN(C(c2ccccc2)c2ccccc2)CC1 [Cinnarizine] | -1.68
30 | CCn1cc(C(=O)O)c(=O)c2cnc(N3CCNCC3)nc21 [Pipemidic acid] | 0.72
31 | CCCCCCCCCC(=O)NC1C(Oc2c3cc4cc2Oc2ccc(cc2Cl)C(OC2OC(CO)C(O)C(O)C2NC(C)=O)C2NC(=O)C(NC(=O)C4NC(=O)C4NC(=O)C(Cc5ccc(c(Cl)c5)O3)NC(=O)C(N)c3ccc(O)c(c3)Oc3cc(O)cc4c3)c3ccc(O)c(c3)-c3c(OC4OC(CO)C(O)C(O)C4O)cc(O)cc3C(C(=O)O)NC2=O)OC(CO)C(O)C1O (stereo not given) [Teicoplanin] | 0.97
32 | Clc1ccc(CCC(Cn2ccnc2)Sc2c(Cl)cccc2Cl)cc1 (stereo not given) [Butoconazole nitrate] | -9.08
33 | CCOc1ccc2ccccc2c1C(=O)N[C@@H]1C(=O)N2[C@@H]1SC(C)(C)[C@@H]2C(=O)O [Nafcillin Sodium] | -0.26
34 | Nc1ccc(S(=O)(=O)Nc2ccccn2)cc1 [Sulfapyridine] | 0.24
35 | CCC(=O)Oc1ccc2c(c1)CCC1C2CCC2(C)C(OC(=O)CC)CCC12 (stereo not drawn) [Estradiol dipropionate(17-Beta-Estradiol-3,17-Dipropionate)] | 0.21
36 | CCCCN(CCCC)CC(O)c1cc(Cl)cc2c1-c1ccc(Cl)cc1/C2=C/c1ccc(Cl)cc1 (stereo not given) [Lumefantrine] | -0.39
37 | CCCc1nc(C)c2c(=O)nc(-c3cc(S(=O)(=O)N4CCN(CC)CC4)ccc3OCC)[nH]n12 [Vardenafil HCl Trihydrate] | 0.64
38 | CC(=O)[C@H]1CC[C@H]2[C@@H]3CC=C4C[C@@H](O)CC[C@]4(C)[C@H]3CC[C@]12C [Pregnenolone] | -0.05
39 | Cc1ccc(C(=O)C(C)CN2CCCCC2)cc1 (stereo not given) [Tolperisone HCl] | 0.72
40 | COc1ccnc(C[S+]([O-])c2nc3cc(-n4cccc4)ccc3[nH]2)c1C (stereo not given) [Ilaprazole] | -0.98
